Data from PubChem BioAssay (NCI).
The panel holds about 83,000 compounds, 20% with a hit somewhere; the sample as a whole holds those more often.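 Results are percent growth after 48 hours of single-concentration exposure. 100 means growth as in untreated cells, lower positive values show inhibition; negative values down to -100 show cell death.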 A number with no mark means an inactive call. Active and inactive are the calls of the source. The calls were made as follows: active = growth percent below 10; inactive = the rest.

Key:
Assay in all cases: NCI-60 one-dose screen, 48 h (100 = growth as untreated, 0 = no growth, -100 = all killed)
NCI-H23 lung = settings: 10 µM unless noted
NCI-H226 lung = settings: 10 µM unless noted
NCI-H322M lung = settings: 10 µM unless noted
HOP-62 NSCLC = settings: 10 µM unless noted
NCI-H460 lung = settings: 10 µM unless noted
HOP-92 NSCLC = settings: 10 µM unless noted
NCI-H522 lung = settings: 10 µM unless noted
A549/ATCC NSCLC = settings: 10 µM unless noted
786-0 renal = settings: 10 µM unless noted
COLO 205 colon = settings: 10 µM unless noted
DU-145 prostate = settings: 10 µM unless noted
K-562 leukemia = settings: 10 µM unless noted
MALME-3M melanoma = settings: 10 µM unless noted
MDA-MB-231 breast = settings: 10 µM unless noted
RXF 393 renal = settings: 10 µM unless noted
SF-268 CNS = settings: 10 µM unless noted
SF-295 CNS = settings: 10 µM unless noted
SF-539 CNS = settings: 10 µM unless noted
UACC-257 melanoma = settings: 10 µM

SMILES	growth (NCI-H23 lung)	growth (NCI-H226 lung)	growth (NCI-H322M lung)	growth (HOP-62 NSCLC)	growth (NCI-H460 lung)	growth (HOP-92 NSCLC)	growth (NCI-H522 lung)	growth (A549/ATCC NSCLC)	growth (786-0 renal)	growth (COLO 205 colon)	growth (DU-145 prostate)	growth (K-562 leukemia)	growth (MALME-3M melanoma)	growth (MDA-MB-231 breast)	growth (RXF 393 renal)	growth (SF-268 CNS)	growth (SF-295 CNS)	growth (SF-539 CNS)	growth (UACC-257 melanoma)
N=c1c2cc(-c3ccccc3)oc2ncn1/N=C/c1ccccc1	98.1%	98.9%	94.5%	87.4%	57.6%	92%	42.1%	71.2%	78.6%	88.1%	96.7%	27.6%	48.9%	95.1%	49.4%	89%	84.3%	85.8%	85.6%
O=c1oc2ccc(-c3ccc(F)cc3F)cc2c(=O)n1-c1ccc(F)c(F)c1	2.21% (active)	6.65% (active)	6.5% (active)	17.6%	2.7% (active)	-21.4% (active)	-2.51% (active)	7.96% (active)	10.2%	83.2%	17.5%	10.8%	-14.6% (active)	7.85% (active)	-28.4% (active)	13.7%	-12.6% (active)	11.9%	-14.9% (active)
O=c1oc2ccc(-c3ccc(F)cc3F)cc2c(=O)n1-c1cccc(C(F)(F)F)c1	0.0881% (active)	13.4%	3.52% (active)	15%	4.79% (active)	-25.6% (active)	0.254% (active)	9.67% (active)	14.7%	87.3%	15.6%	12.9%	-14.7% (active)	-4.78% (active)	-24.7% (active)	16.1%	-17.3% (active)	11.6%	-9.2% (active)
Cc1ccc(NC(=O)c2ccc(CN3CCN(C)CC3)c(I)c2)cc1Oc1ccc(-c2[nH]nc3ncnc(N)c23)cc1	87.9%	91.8%	89.8%	105%	90.4%	83.4%	46.6%	66.1%	-74.7% (active)	53%	99.6%	1.61% (active)	-72.7% (active)	39.3%	44.9%	90.3%	78.4%	67.5%	-46.4% (active)
Cn1ccnc1C(=O)/C=C/c1ccc(C(=O)Nc2ccc(NC(=O)CCNC(=O)c3csc(Br)n3)cc2)cc1	43.5%	84.5%	66.2%	62.6%	46.2%	103%	29%	64.5%	66.3%	85.7%	11.9%	16%	102%	72.9%	68.2%	62.2%	81.3%	7.51% (active)	88.6%
O=S(=O)(NCCCNc1nccc(-n2cnc3ccccc32)n1)c1ccc(F)cc1	70.4%	64.1%	99.5%	82.7%	79.7%	87.9%	68.5%	88.8%	97.7%	86%	87.2%	37.2%	86.1%	74.4%	163%	86.3%	70.6%	86.2%	66.2%
C#CCOc1ccccc1C(Nc1ccccc1)c1nnnn1C1CCCCC1 (configuration not stated)	103%	107%	92.5%	103%	103%	103%	80.1%	96%	88.3%	112%	105%	77.5%	100%	96.1%	113%	93.7%	88.5%	101%	101%
NC(=O)c1c(NC(=O)c2cccc(C(F)(F)F)c2F)sc2c1CCC(=O)C2	4.57% (active)	24.8%	98.6%	58.4%	10.9%	13.8%	-11.4% (active)	64.8%	30.2%	-9.67% (active)	89.1%	13.4%	19.4%	12.9%	-5.49% (active)	21.6%	40%	0.149% (active)	12.9%
